hgDAF12 agonist = activates the H. glycines DAF-12 receptor ligand-binding domain; HEK293 GAL4-hgDAF12 UAS-luciferase reporter, agonist luminescence; normalized to butyrate control; activation, % at 6.8 µM; 370,000 tested, 1.8% active;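 active means activation above a cutoff set at the mean of all screened compounds plus 3 SD, cut at about 10% in these data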
ssDAF12 agonist = S. stercoralis DAF-12 activation, primary screen; activation, % at 6.8 µM; AID 652126; 370,000 tested, 1% active; HEK293 ssDAF-12/GRIP1 lit1-tk-luc reporter, luminescence; % of 3 µM dafachronic acid response;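 active means activation above the mean over all tested compounds plus 3 SD, cut at about 0.9% in these data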
DAX1 inh-1 = NR0B1 (DAX1) inhibition | P51843 | HEK293 Gal4-DAX1 luciferase reporter, luminescence | inhibition, % at 6.75 µM | 340,000 tested, 0.99% active;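 active means inhibition above the mean over all tested compounds plus 3 SD, cut at about 4.2% in these data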;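 further: inhibition shows as a rise in luminescence from relieved DAX1 repression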
DAX1 inh-2 = blocks DAX1 repression of SF-1 activated StAR promoter; HEK293T StAR-luciferase reporter, SF-1/DAX-1 repression relief; inhibition, % at 6.8 µM; 370,000 tested, 1.1% active; AID 652010;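 active means inhibition above the mean over all tested compounds plus 3 SD, cut at about 3.6% in these data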;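 further: higher inhibition means more luminescence from relief of DAX-1 repression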
hcDAF12 agonist = activators of H. contortus DAF-12 nuclear receptor | HEK293 hcDAF-12 lit1-tk-luc reporter, luminescence; 0% DMSO, 100% Δ7-dafachronic acid | activation, % at 6.8 µM | 370,000 tested, 1.4% active | AID 652067;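 active means activation above the mean of all tested compounds plus 3 SD, cut at about 5.5% in these data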
DAX1 inh confirm = confirmation of human DAX1 (NR0B1) inhibitors; shares compounds with DAX1 inh-2; HEK293T StAR-promoter luciferase reporter, SF-1/DAX-1 repression; inhibition, % at 6.8 µM; 2,400 tested, 87% active; AID 652134;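 active means inhibition above the average of every tested compound plus 3 SD, cut at about 3.8% in these data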;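 further: active compounds raise luminescence by relieving repression of the StAR reporter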
SF1 mutant ctr = counter-screen for DAX1 inhibitors: nonselective inhibitors with SF-1 AF2 mutant; AID 652136; inhibition, % at 6.8 µM; HEK293 StAR-luciferase, luminescence; shares compounds with DAX1 inh-2; 2,400 tested, 78% active;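 active means inhibition above the mean of all tested compounds plus 3 SD, cut at about 3% in these data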
LXR ag = LXR-beta agonism as hcDAF-12 counter-screen; AID 743027; shares compounds with hcDAF12 agonist; HEK293 Gal4-LXR tk-luc reporter, luminescence, 24 h; normalized: DMSO 0%, positive control 100%; activation, % at 6.8 µM; 3,400 tested, under 10 active;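 active means mean percent activation of the reporter above a cutoff set as the average over tested compounds plus their standard deviation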
Target sequence (P55055 whole entry, looked up, the tested form may be a part): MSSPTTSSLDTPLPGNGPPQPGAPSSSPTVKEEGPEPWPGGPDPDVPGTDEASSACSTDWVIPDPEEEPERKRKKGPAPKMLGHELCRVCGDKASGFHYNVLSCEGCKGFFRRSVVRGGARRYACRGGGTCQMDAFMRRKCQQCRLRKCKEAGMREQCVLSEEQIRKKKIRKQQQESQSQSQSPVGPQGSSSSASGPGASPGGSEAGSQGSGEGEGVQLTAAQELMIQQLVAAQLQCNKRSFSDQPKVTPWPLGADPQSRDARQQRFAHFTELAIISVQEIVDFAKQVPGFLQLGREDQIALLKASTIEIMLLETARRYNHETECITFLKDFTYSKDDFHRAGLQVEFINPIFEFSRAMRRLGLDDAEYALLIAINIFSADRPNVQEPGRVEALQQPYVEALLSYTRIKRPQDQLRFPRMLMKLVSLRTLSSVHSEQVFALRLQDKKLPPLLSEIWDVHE
hcDAF12 conf = confirmation of H. contortus DAF-12 agonists | AID 743032 | 3,400 tested, 61% active | HEK293 hcDAF-12 lit1-tk-luc reporter, luminescence; % of Δ7-dafachronic acid response | activation, % at 6.8 µM | shares compounds with hcDAF12 agonist;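 active means mean activation across triplicate tests above the threshold derived from the earlier primary screen, cut at about 5.5% in these data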
hgDAF12 ag = confirmation of H. glycines DAF-12 agonists; AID 743050; 3,300 tested, 80% active; HEK293 GAL4-hgDAF12 luciferase reporter, agonist mode; percent of butyrate response; activation, % at 6.8 µM; shares compounds with hgDAF12 agonist;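 active means mean activation over triplicate wells above the hit cutoff derived from the earlier primary screen, cut at about 11% in these data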
LXRb DAF12 ctr = counter-screen for DAF-12 agonists: agonists of human LXR-beta; 3,300 tested, under 10 active; activation, % at 6.8 µM; HEK293 Gal4-LXR luciferase reporter, 24 h; AID 743051; shares compounds with hgDAF12 agonist;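 active means mean activation of the triplicate above a set limit carried over from the primary screen, none filed active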
A number is an active result. Most compounds without a hit are left out; they make up all but 4.1% or so of the library.

For CC[n+]1c(/C=C/c2ccc(OC(C)=O)c(OC)c2)ccc2ccccc21 the results were hgDAF12 agonist inactive, ssDAF12 agonist inactive, DAX1 inh-1 inactive, DAX1 inh-2 inactive and hcDAF12 agonist inactive.
`O=C(CSc1nnc(-c2cccnc2)o1)Nc1ccccc1F` gave hgDAF12 agonist 14, ssDAF12 agonist inactive, DAX1 inh-1 inactive, DAX1 inh-2 8.4, hcDAF12 agonist inactive, DAX1 inh confirm 11, SF1 mutant ctr 4.4, hgDAF12 ag 12 and LXRb DAF12 ctr inactive.
`CCOc1cc2c(cc1OCC)C(c1ccc(F)cc1)NCC2` (stereo not given) gave hgDAF12 agonist inactive, ssDAF12 agonist inactive, DAX1 inh-1 inactive, DAX1 inh-2 inactive and hcDAF12 agonist inactive.
Screening C[C@@H]1CCN(C2CC2)S(=O)(=O)c2c(cccc2N2CC[C@H](N(C)C)C2)O1 returned hgDAF12 agonist inactive, ssDAF12 agonist inactive, DAX1 inh-2 inactive and hcDAF12 agonist inactive.
For CN(C)/N=C/c1c(O)ccc2ccccc12 the results were hgDAF12 agonist inactive, ssDAF12 agonist inactive, DAX1 inh-1 inactive, DAX1 inh-2 inactive and hcDAF12 agonist inactive.
Screening Cc1nc2sc(-c3ccccc3)cc2c(=O)n1N returned hgDAF12 agonist 16.8, ssDAF12 agonist inactive, DAX1 inh-1 inactive, DAX1 inh-2 4.7, hcDAF12 agonist 6.7, DAX1 inh confirm 4.6, SF1 mutant ctr inactive, LXR ag inactive, hcDAF12 conf inactive, hgDAF12 ag inactive and LXRb DAF12 ctr inactive.
Screening CCOc1ccc(-n2c(SCC(=O)Nc3ccc(S(=O)(=O)Nc4nccs4)cc3)nnc2-c2ccc(C(C)(C)C)cc2)cc1 returned hgDAF12 agonist inactive, ssDAF12 agonist inactive, DAX1 inh-2 inactive and hcDAF12 agonist inactive.
OCC1SC(O)C(O)C(O)C1O (stereo not given) was read as hgDAF12 agonist inactive, ssDAF12 agonist inactive, DAX1 inh-2 inactive and hcDAF12 agonist inactive.
`CCCCN(C)C(=O)c1ccc2c(c1)NC(=O)C(C)(C)O2` gave hgDAF12 agonist inactive, ssDAF12 agonist inactive, DAX1 inh-2 inactive and hcDAF12 agonist inactive.
For Cc1cc(N2CCN(S(C)(=O)=O)C[C@@H]2C)ccc1N1CCN(Cc2ccccc2)[C@@H](C)C1 the results were hgDAF12 agonist inactive, ssDAF12 agonist inactive, DAX1 inh-2 inactive and hcDAF12 agonist inactive.
For O=C(/C=C/c1ccc(Cl)cc1Cl)Nc1cccc(S(=O)(=O)NC2=NCCC2)c1 the results were hgDAF12 agonist 18, ssDAF12 agonist inactive, DAX1 inh-1 inactive, DAX1 inh-2 5.4, hcDAF12 agonist inactive, DAX1 inh confirm 9.4, SF1 mutant ctr 5.0, hgDAF12 ag 14 and LXRb DAF12 ctr inactive.
Screening Cc1cc(N2CCC(C)CC2)n2ncc(-c3ccccc3)c2n1 returned hgDAF12 agonist inactive, ssDAF12 agonist inactive, DAX1 inh-1 inactive, DAX1 inh-2 inactive and hcDAF12 agonist inactive.
`O=C(/C=C\Nc1ccccc1Br)c1ccc2c(c1)OCO2` gave hgDAF12 agonist 17, ssDAF12 agonist inactive, DAX1 inh-1 inactive, DAX1 inh-2 5.3, hcDAF12 agonist 9.4, DAX1 inh confirm 9.6, SF1 mutant ctr inactive, LXR ag inactive, hcDAF12 conf 17, hgDAF12 ag 16 and LXRb DAF12 ctr inactive.
